Inconclusive results are not listed. The source made the active and inactive calls. Calls follow the shape of the dose curve; as a rule, active = well fitted inhibition curve with a large enough effect; inconclusive = small, poorly fitted or top-dose-only effect; inactive = no such curve, though single readings can be large or run the other way.
Each molecule was assayed against Coelenterazine h 2-monooxygenase (Renilla reniformis) (UniProt P27652) (assay: qHTS Assay for Inhibitors of Sea Pansy Luciferase from the GSK Published Protein Kinase Inhibitor Set). Conditions: purified Renilla luciferase, luminescence; series mostly up to 57.5 µM; activity change, negative = inhibition: at the top concentration.
Chain of Coelenterazine h 2-monooxygenase (Renilla reniformis) (P27652 whole entry, looked up): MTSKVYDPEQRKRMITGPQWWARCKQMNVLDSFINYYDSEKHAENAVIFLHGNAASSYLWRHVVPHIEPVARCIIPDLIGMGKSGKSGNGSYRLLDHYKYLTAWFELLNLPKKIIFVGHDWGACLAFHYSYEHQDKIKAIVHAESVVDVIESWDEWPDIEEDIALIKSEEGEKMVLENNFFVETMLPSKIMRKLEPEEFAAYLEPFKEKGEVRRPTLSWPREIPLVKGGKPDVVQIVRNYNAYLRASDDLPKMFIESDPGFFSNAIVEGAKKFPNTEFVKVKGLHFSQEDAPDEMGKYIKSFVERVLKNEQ
How it was run: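 qHTS (roughly 60 uM down to 300 pM) against 1 nM Renilla luciferase, substrate coelenterazine h 5 uM, Tris acetate pH 7.5 buffer with NaCl, Tween-20 and BSA. Luminescence measured after an average 2 min incubation.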
Potency is read from the fitted curve at half-maximal effect.

Row | Compound | activity change, negative = inhibition | Potency
1 | NS(=O)(=O)c1cccc(N=Cc2c(O)[nH]c3ccccc23)c1 | 10.9% (inactive) | 
2 | O=C(OC1CNC(C#Cc2cc3ncnc(Nc4ccc5c(ccn5Cc5cc(F)ccc5F)c4)c3s2)C1)N1CCOCC1 (configuration not stated) | 33.4% (inactive) | 
3 | Nc1nonc1-c1nc2cnccc2n1C1CCCCC1 | 48.6% (inactive) | 
4 | COc1cc2ncn(-c3cc(OC(C)c4ccccc4Cl)c(C(N)=O)s3)c2cc1OC (configuration not stated) | 7.79% (inactive) | 
5 | CCc1cccc(CC)c1C=Cc1cncc(C(=O)NC)c1 | 8.32% (inactive) | 
6 | COc1cccc(-n2ncc3c(NN=Cc4ccc(S(C)(=O)=O)cc4)ncnc32)c1 | 53.9% (inactive) | 
7 | CS(=O)(=O)CCNCc1nc(-c2ccc3ncnc(Nc4ccc(F)c(Cl)c4)c3c2)cs1 | 18.1% (inactive) | 
8 | CC1=C(C(=O)Nc2ccc3n[nH]c(C)c3c2)C(c2ccc(C(F)(F)F)cc2)CC(=O)N1 (configuration not stated) | 32.4% (inactive) | 
9 | Cc1cccc(Oc2nccc(-c3c(-c4ccc(F)cc4)ncn3C3CCNCC3)n2)c1C | 3.94% (inactive) | 
10 | COc1cccc(-n2ncc3c(NN=Cc4cccc(F)c4)ncnc32)c1 | 32.8% (inactive) | 
11 | Fc1ccc(-c2c(-c3ccncc3)nc3n2CCS3)cc1 | -2.73% (inactive) | 
12 | CNC(=O)c1cncc(C=Cc2ccccc2C)c1 | 53.9% (inactive) | 
13 | COc1ccccc1-c1cc(C=C2C(=O)Nc3ncc(Br)cc32)cc(Br)c1O |  | 8.19 µM (active)
14 | CNC(=O)c1cncc(C=Cc2ccccc2Cl)c1 | 5.6% (inactive) | 
15 | CN(C)CCCNc1nccc(-c2c(-c3ccc(F)cc3)nn3cc(C(F)(F)F)ccc23)n1 | 8.87% (inactive) | 
16 | CCn1cc(-c2ccnc3[nH]ccc23)c(-c2cccc(NC(=O)Nc3ccc(OCc4ccccc4)cc3)c2)n1 | 36.7% (inactive) | 
17 | N#Cc1c(NC(=O)c2ccc(F)cc2)sc2c1CCCC2 | 8.45% (inactive) | 
18 | CS(=O)(=O)Nc1ccc(-c2cc(-c3ccccc3)cc(C(N)=O)c2N)cc1 | 21.1% (inactive) | 
19 | CCCNc1cccc(-n2ncc3c(NN=Cc4ccncc4)ncnc32)c1 | 21.5% (inactive) | 
20 | COc1cccc(-n2ncc3c(NN=Cc4ccc(C(=O)NCCN(C)C)cc4)ncnc32)c1 | 19.8% (inactive) | 
21 | COc1ccc(CNC(=O)c2ccc(-c3cc(-c4nnc(C)o4)ccc3C)cc2)cc1 | 31.4% (inactive) | 
22 | CS(=O)(=O)CCN(CC#N)Cc1ccc(-c2ccc3ncnc(Nc4ccc(OCc5cccc(F)c5)c(Cl)c4)c3c2)o1 | 54.8% (inactive) | 

From PubChem BioAssay AID652015 (National Center for Advancing Translational Sciences (NCATS), 2013)
